Compound activity (PubChem BioAssay)
SARS PLP yeast: inhibitors of SARS-CoV papain-like protease in yeast; S. cerevisiae expressing SARS-CoV PLpro, growth rescue; Potency, µM (doses to about 32.9 µM), for the others: top-dose activity, positive = growth rescue, hits mostly activators; hit rate 0.19% among 330,000; also: potency is read from the fitted curve at half-maximal effect; 0% is about no effect; nearly all actives have a fitted effect of over 55% in size
Shiga inhibitor: Shiga toxin inhibition. inhibition, % at 38.7 µM. Vero cells, Shiga toxin protein synthesis inhibition reporter. AID 2315. hit rate 9.2% among 290,000; in the data active = inhibition mostly above about 28%, no sharp cut-off; inactive = mostly below about 43%; also: 0% is about no effect
Pf growth 48h: P. falciparum growth inhibition at 48 hours (one generation). AID 504832. hit rate 5.9% among 310,000. Potency, µM (doses to about 28.7 µM), for the others: top-dose activity change, negative = inhibition, actives largely listed as inhibitors. P. falciparum luciferase growth in erythrocytes, 48 h; active = well fitted inhibition curve with a large enough effect; inconclusive = small, poorly fitted or top-dose-only effect, or another doubt; inactive = no such curve, though single readings can be large or run the other way; also: potency is read from the fitted curve at half-maximal effect; % is scaled to controls: 0 for no effect and ±100 for the full control effect
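A one-generation exposure of luciferase-tagged malaria parasites in RPMI 1640/Albumax erythrocyte culture, 37 C and 5% CO2. Inhibition is inferred from decreased luminescence after adding detection reagent.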
NS1 inh: influenza NS1 inhibition | hit rate 0.4% among 270,000 | Potency, µM (highest dose often 46.1 µM), for inactives: at the top dose activity, positive = more growth; also: potency is read from the fitted curve at half-maximal effect; actives are rising curves; nearly all actives have a fitted effect of over 50% in size
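S. cerevisiae expressing influenza A NS1, grown in glucose, washed, then diluted 1:100 into pH 6.0 -URA galactose medium with 23 nl compound. Growth recovery read as OD600; NS1-free strain serves as control.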
Pf growth 96h: inhibits malaria parasite growth, 96 h; P. falciparum luciferase reporter growth, 96 h; Potency, µM (top dose mostly 28.7 µM), for the others: top-dose activity change, negative = inhibition, most hits filed as inhibitors; hit rate 6.9% among 320,000; active = well fitted inhibition curve with a large enough effect; inconclusive = small, poorly fitted or top-dose-only effect, or another doubt; inactive = no such curve, though single readings can be large or run the other way; also: potency is read from the fitted curve at half-maximal effect; % is scaled to controls: 0 for no effect and ±100 for the full control effect
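Parasite growth measured via integrated firefly luciferase reporter in P. falciparum. Infected erythrocytes at 2% hematocrit, 0.05% parasitemia final were treated 96 hours at 37 C under 5% CO2, and luminescence was read.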
CHX counter: counter-screen for Shiga toxin inhibitors: cycloheximide protein synthesis inhibition | cell reporter, cycloheximide protein synthesis inhibition counterscreen | max response, % | hit rate 12% among 300,000; in the data active = max response mostly above about 13%, no sharp cut-off; inactive = mostly below about 14%; also: read at 38.3 µM for the half of the compounds with a filed dose; 0% is about no effect
Starred values were filed as active, the others as inactive; i = inactive; u = inconclusive; x = no result given; [ ] = dose if it differs, or a comment. A selection: hits, their analogues and other compounds. The true share with any hit is near 21%. Unless noted, calls follow the shape of the full dose curve.

SMILES | SARS PLP yeast | Shiga inhibitor | Pf growth 48h | NS1 inh | Pf growth 96h | CHX counter
C=CCc1c(C)nc(C)nc1N/N=C/c1ccccc1O | -2% | 15 | u | -7% | u | 8
O=S(=O)(O)c1nc2ccccc2n1Cc1cccc2ccccc12 | -1% | 17 | 28% | 0% | 26% | 6
CCOc1ccccc1CN(Cc1ccco1)S(=O)(=O)c1ccc(-n2cnnn2)c(OC)c1 | -5% | 20 | 10µM* | -1% | x | 7
COc1ccccc1NC(=O)/C=C/c1ccc2c(c1)OCO2 | -3% | 85* | 284% | x | -5% | 31*
COc1ccccc1C(=O)Nc1ccc2c(c1)nc1n2CCSC1 | -17% | 60* | 68% | 3% | 107% | 24*
Cc1ccc2c(c1)N(CC(=O)NCC1CCCO1)C(=O)C(C(C)C)O2 (stereo not drawn) | 0% | -6 | 15% | 5% | 46% | -6
Cc1onc(-c2ccccc2)c1C(=O)OCC(=O)c1ccccc1 | -11% | -11 | -1% | -9% | x | -3
CCOc1ccc(S(=O)(=O)N2CCC(C(=O)NCc3cccnc3)CC2)cc1C | -3% | -6 | -3% | 2% | -9% | -6
CCCCn1c(=O)c(CC(C)=O)nc2ccccc21 | 12% | -2 | -5% | -1% | u | -2
Cc1ccc(S(=O)(=O)Nc2ccc(-n3c(C)nc4ccccc4c3=O)cc2)cc1 | 0% | x | u | x | 24% | x
O=C(COC(=O)c1ccco1)NC1CCCCC1 | 0% | 17 | 2% | -3% | x | 22*
CC(=O)c1cccc(Nc2nc(N3CCOCC3)nc(N3CCOCC3)n2)c1 | -7% | -2 | -4% | 7% | u | -11
O=C(Nc1ncccc1O)c1ccc2ccccc2c1 | 2% | -20 | -4% | -11% | u | 8
O=C1C(C23CC4CC(CC(C4)C2)C3)C(=O)N(c2ccccc2)N1c1ccccc1 | -7% | 9 | -9% | 7% | 7.4µM* | -6
Cc1cccc(OCC(=O)NCCCNC(=O)c2ccncc2)c1 | u | -2 | -11% | 7% | u | -1
CCOc1cc(S(=O)(=O)NCc2ccco2)c(OCC)cc1-n1cnnn1 | 0% | 76* | -1% | -6% | u | 34*
CCCc1cc2c(=O)c(-c3ccccn3)c(C)oc2cc1O | -2% | 39 | u | -13% | 9.3µM* | 11
COc1ccc(NC(=O)CNS(=O)(=O)c2ccc(Cl)cc2)cc1 | -18% | 23 | 36% | -2% | -20% | 16*
O=C(Nc1nc2c(s1)CCCC2)Oc1ccccc1 | 2% | 34* | 54% | 1% | 13% | 21*
CC(Oc1ccc(-n2cnnn2)cc1)C(=O)O (stereo not drawn) | 0% | 12 | 4% | x | 19% | -1
CC1CCCCC1NC(=O)c1cncc(Br)c1 (stereo not drawn) | 5% | -5 | x | -6% | -14% | 2
CCOC(=O)NC(=O)/C(C#N)=N/Nc1ccc(F)cc1 | -2% | 12 | x | 1% | 0% | 4
Cc1ccccc1OCC(=O)NC1CCCCCCC1 | 0% | 59* | 32% | -25% | 32% | 12
COc1ccc(NC(=O)COc2ccc(S(=O)(=O)N3CCOCC3)cc2C)cc1OC | -2% | 24 | -3% | 9% | u | -2
Cc1c(C=C2C(=O)c3ccccc3C2=O)cc(C#N)n1C | 1% | -4 | -1% | 1% | 40% | 2
SMILES | SARS PLP yeast | Shiga inhibitor | Pf growth 48h | NS1 inh | Pf growth 96h | CHX counter
O=C(CN1CCN(S(=O)(=O)c2ccc(F)cc2)CC1)Nc1ccc(F)cc1F | -2% | 37* | 14% | -13% | u | 60*
O=C(c1cc(C2CC2)nn1-c1ccccc1)N1CCN(S(=O)(=O)c2ccccc2)CC1 | -17% | x | 15µM* | x | u | x
NC(=O)c1ccccc1N/C=C/C(=O)c1cccs1 | u | 45* | 128% | -18% | 40% | 44*
Cc1ccc(CSc2nnc(C(F)(F)F)n2Cc2ccc(F)cc2)cc1 | -1% | 21 | -3% | -37% | 72% | 16*
CC(=O)Nc1ccc(S(=O)(=O)N2CCN(CCCOc3ccccc3Cl)CC2)cc1 | 2% | -12 | x | 2% | 6.6µM* | -3
NCc1ccccc1Sc1ccccc1CO | x | x | -19% | x | -27% | x
Brc1ccc2[nH]c3c(c2c1)CCC3 | -2% | 5 | 5% | -1% | 6% | -1
O=c1c2c([nH]c3ccc(Br)cc13)CCCC2 | -14% | -3 | 0.33µM* | -104% | 0% | -3
COc1cc(OC)cc(C(=O)NCC(=O)Nc2ccc(-c3ccccc3)cc2)c1 | 0% | 63* | 50% | 3% | 33% | 20*
Cc1cccnc1NC(=O)Cn1nc(-c2ccccc2)oc1=S | -12% | 89* | 167% | -4% | 68% | 40*
CCOc1ccc(Cn2nnc(C(=O)NCc3ccc(OC)cc3)c2N)cc1 | u | -9 | 10% | 11% | 0.93µM* | -3
Cc1cc(N)n(-c2ccc(Cl)cc2)n1 | 0% | -7 | -34%[5.75 µM] | 4% | u | -3
COC(=O)c1ccc(OC)c(CN2CCCN(Cc3cc(C)ccc3C)S2(=O)=O)c1 | -1% | -4 | 15µM* | -3% | 13% | -3
Cc1cccc(C(=O)N/N=C/c2ccoc2)c1 | 3% | 78* | -2% | 4% | -11% | 36*
O=C(COC(=O)c1cc[n+]([O-])cc1)Nc1cccc(F)c1 | 1% | x | x | x | x | x
Cc1ccccc1CNS(=O)(=O)c1c(C(=O)N2CCCC2)c(C)n(C)c1C | -2% | -3 | 17% | 14% | -30% | 5
CCOCCCNC(=O)c1ccc(N2CCOCC2)c(NS(=O)(=O)c2ccc(OC)cc2)c1 | -1% | -7 | 2% | x | 7% | 5
CCCCN(CC)CCCNC(=O)c1cn(-c2ccc(OC)cc2)c(=O)c2ccccc12 | 0% | -2 | -9% | -4% | 7.4µM* | -3
CCN(c1ccccc1)S(=O)(=O)c1ccc2c(c1)C(C)(C)C(=O)N2C | 3% | -4 | -14% | -6% | 0% | 1
CCOc1cccc(CN2CCC(n3nccc3NC(=O)C3CCCC3)CC2)c1 | 2% | -25 | -18% | 1% | 54% | -1
COCCn1c(N/N=C(C)/C=C/c2ccccc2)nc2c1c(=O)[nH]c(=O)n2C | 0% | -15 | -7% | -1% | u | 1
CCOC(=O)N1CCC(n2c(SCC(=O)c3ccccc3)nc3ccsc3c2=O)CC1 | 2% | -12 | u | -5% | u | -4
CCCCN=C1NN=C(c2cc3ccccc3o2)CS1 | 9% | 53* | u | -18% | 13µM* | 41*
